This passage reports outcome and AC50 results from PubChem BioAssay (EPA / NIEHS).

The AC50 is the concentration at which the activity in the assay is half-maximal.

Settings in all cases: mRNA level, 48 h; actives raise or lower the signal
Read-out in test [1]: Ezrin (EZR), EZR (gene 7430)
In words: LTEA_HepaRG_EZR: Life Technologies and Expression Analysis (LTEA) Assay for Ezrin (EZR) using HepaRG (AID 2283491). In short, it runs like this: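 EZR transcript levels came from Fluidigm qRT-PCR and were normalized to three housekeeping genes after 48 h chemical exposure of HepaRG cells. Dosing used an 8-point half-log series with a 100 uM top concentration in 0.5% DMSO, tested in duplicate; both directions were fitted versus vehicle.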

Read-out in test [2]: Cytochrome P450 3A7 (Homo sapiens) (UniProt P24462)
In words: LTEA_HepaRG_CYP3A7: Life Technologies and Expression Analysis (LTEA) Assay for CYP3A7 using HepaRG (AID 2283492). In a few lines: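 CYP3A7 transcript measured by qRT-PCR (ACTB, GAPDH, POLR2A normalization) after 48 h chemical exposure of HepaRG cells in duplicate. Eight half-log concentrations, maximum 100 uM, 0.5% DMSO vehicle; bidirectional curve fitting against DMSO baseline.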

Read-out in test [3]: CYP3A5 (gene 1577)
Nature of the test: LTEA_HepaRG_CYP3A5: Life Technologies and Expression Analysis (LTEA) Assay for CYP3A5 using HepaRG (AID 2283493). In short, it runs like this: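 Differentiated HepaRG cells in serum-free induction medium were dosed 48 h with test chemicals (8-point half-log series, top 100 uM, 0.5% DMSO, duplicate). CYP3A5 mRNA measured by qRT-PCR, normalized to ACTB, GAPDH, POLR2A; bidirectional fit versus DMSO.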

Read-out in test [4]: Fatty Acid-Binding Protein 1 (FABP1), FABP1 (gene 2168)
Nature of the test: LTEA_HepaRG_FABP1: Life Technologies and Expression Analysis (LTEA) Assay for Fatty Acid-Binding Protein 1 (FABP1) using HepaRG (AID 2283494). In short, it runs like this:
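Differentiated human HepaRG cells were exposed in duplicate for 48 h in serum-free induction medium to 8-point half-log concentration series topping at 100 uM in 0.5% DMSO. FABP1 mRNA measured by TaqMan qRT-PCR, normalized to ACTB/GAPDH/POLR2A; bidirectional fit versus DMSO.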

Read-out in test [5]: Cytochrome P450 4A22 (Homo sapiens) (UniProt Q5TCH4)
Nature of the test: LTEA_HepaRG_CYP4A22: Life Technologies and Expression Analysis (LTEA) Assay for Cytochrome P450 4A22 (CYP4A22) using HepaRG (AID 2283495). In a few lines:
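Gene expression measured by qRT-PCR against three housekeeping genes (ACTB, GAPDH, POLR2A), with gain or loss fitted relative to 0.5% DMSO vehicle. HepaRG cultures received 48 h chemical treatment, top concentration 100 uM, half-log steps, duplicate wells.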

Read-out in test [6]: Cytochrome P450 7A1 (Homo sapiens) (UniProt P22680)
In words: LTEA_HepaRG_CYP7A1: Life Technologies and Expression Analysis (LTEA) Assay for Cytochrome P450 7A1 (CYP7A1) using HepaRG (AID 2283496). In short, it runs like this:
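Gene expression endpoint in human HepaRG liver cells treated for 48 h with test chemicals (up to 100 uM, 0.5% DMSO). Values come from bidirectional concentration-response fitting versus DMSO.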

Read-out in test [7]: Glutathione S-Transferase (GSTA2), GSTA2 (gene 2939)
In words: LTEA_HepaRG_GSTA2: Life Technologies and Expression Analysis (LTEA) Assay for Glutathione S-Transferase (GSTA2) using HepaRG (AID 2283497). In a few lines: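 Human HepaRG cells, plated 48 h, then exposed in serum-free induction medium for 48 h to eight half-log concentrations up to 100 uM in 0.5% DMSO, duplicate. GSTA2 mRNA by qRT-PCR, normalized to ACTB/GAPDH/POLR2A; bidirectional fit versus DMSO.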

Read-out in test [8]: Glutamate-cysteine ligase catalytic (GCLC), GCLC (gene 2729)
In words: LTEA_HepaRG_GCLC: Life Technologies and Expression Analysis (LTEA) Assay for Glutamate-cysteine ligase catalytic (GCLC) using HepaRG (AID 2283498). In short, it runs like this:
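Differentiated human HepaRG cells, plated 48 h then switched to serum-free induction medium, were exposed in duplicate for 48 h to 8 half-log concentrations topping at 100 uM in 0.5% DMSO. GCLC mRNA was quantified by qRT-PCR against ACTB, GAPDH and POLR2A.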

Read-out in test [9]: Glutamate-cysteine ligase regulatory (GCLM), GCLM (gene 2730)
Nature of the test: LTEA_HepaRG_GCLM: Life Technologies and Expression Analysis (LTEA) Assay for Glutamate-cysteine ligase regulatory (GCLM) using HepaRG (AID 2283500). In a few lines:
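Differentiated human HepaRG cells exposed 48 h in serum-free induction medium to 8-point half-log concentrations (top 100 uM, 0.5% DMSO), in duplicate. GCLM mRNA quantified by qRT-PCR, normalized to ACTB, GAPDH, POLR2A; bidirectional fitting versus DMSO.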

Read-out in test [10]: Glutathione S-transferase M3 (GSTM3), GSTM3 (gene 2947)
In words: LTEA_HepaRG_GSTM3: Life Technologies and Expression Analysis (LTEA) Assay for Glutathione S-transferase M3 (GSTM3) using HepaRG (AID 2283501). In a few lines: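 GSTM3 transcript levels came from Fluidigm TaqMan qRT-PCR normalized to three housekeeping genes, fitted in both directions against DMSO. HepaRG cultures received chemicals for 48 h in serum-free induction medium (0.5% DMSO), 8 half-log concentrations up to 100 uM, duplicate.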

Read-out in test [11]: Heat shock 70 kDa protein 1 (HSPA1A), gene 3303
In words: LTEA_HepaRG_HSPA1A: Life Technologies and Expression Analysis (LTEA) Assay for Heat shock 70 kDa protein 1 (HSPA1A) using HepaRG (AID 2283502). In a few lines:
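Differentiated human HepaRG cells in serum-free induction medium were exposed in duplicate for 48 h to eight concentrations (top 100 uM, half-log steps, 0.5% DMSO). HSPA1A mRNA was quantified by qRT-PCR, normalized to ACTB, GAPDH and POLR2A, and fitted bidirectionally against DMSO.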

Read-out in test [12]: Hypoxia-inducible factor 1-alpha (Homo sapiens) (UniProt Q16665)
In words: LTEA_HepaRG_HIF1A: Life Technologies and Expression Analysis (LTEA) Assay for Hypoxia-inducible factor 1 (HIF1A) Trancription factor using HepaRG (AID 2283503). In short, it runs like this: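 HepaRG, 48 h exposure, 8-pt half-log series from 100 uM, 0.5% DMSO vehicle, duplicates. Readout: HIF1A transcript by qRT-PCR (Fluidigm array), housekeeping-normalised. Bidirectional curve fit vs DMSO baseline.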

Read-out in test [13]: 3-Hydroxy-3-Methylglutaryl-CoA Synthase 2 (HMGCS2), HMGCS2 (gene 3158)
Nature of the test: LTEA_HepaRG_HMGCS2: Life Technologies and Expression Analysis (LTEA) Assay for 3-Hydroxy-3-Methylglutaryl-CoA Synthase 2 (HMGCS2) using HepaRG (AID 2283504). In a few lines:
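Readout is HMGCS2 transcript by qRT-PCR, housekeeping-normalised (ACTB/GAPDH/POLR2A) and fitted bidirectionally against 0.5% DMSO. Differentiated HepaRG cells received chemicals 48 h, duplicate wells, eight half-log concentrations topping at 100 uM.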

Read-out in test [14]: HGF (gene 3082)
Nature of the test: LTEA_HepaRG_HGF: Life Technologies and Expression Analysis (LTEA) Assay for Hepatocyte Growth Facto (HGF) using HepaRG (AID 2283505). In short, it runs like this: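 HGF transcript was quantified by TaqMan qRT-PCR against three housekeeping genes after 48 h treatment of HepaRG cells. Exposure ran in duplicate over eight half-log steps topping at 100 uM in 0.5% DMSO vehicle.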

Read-out in test [15]: Insulin Like Growth Factor 1 (IGF1), IGF1 (gene 3479)
In words: LTEA_HepaRG_IGF1: Life Technologies and Expression Analysis (LTEA) Assay for Insulin Like Growth Factor 1 (IGF1) using HepaRG (AID 2283506). In short, it runs like this:
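Differentiated human HepaRG cells were dosed for 48 h in serum-free induction medium with 0.5% DMSO, eight half-log concentrations up to 100 uM, in duplicate. IGF1 mRNA was quantified by qRT-PCR normalized to ACTB, GAPDH, POLR2A; bidirectional fitting versus DMSO.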

Read-out in test [16]: Insulin-like growth factor-binding protein 1 (IGFBP1), IGFBP1 (gene 3484)
In words: LTEA_HepaRG_IGFBP1: Life Technologies and Expression Analysis (LTEA) Assay for Insulin-like growth factor-binding protein 1 (IGFBP1) using HepaRG (AID 2283508). In short, it runs like this: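 Read-out is qRT-PCR transcript level normalized to three housekeeping genes, fitted in both directions against 0.5% DMSO. Differentiated HepaRG cells received eight half-log concentrations (top 100 uM) in duplicate for 48 h in serum-free induction medium.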

Read-out in test [17]: Intercellular Adhesion Molecule 1 (ICAM1), ICAM1 (gene 3383)
Nature of the test: LTEA_HepaRG_ICAM1: Life Technologies and Expression Analysis (LTEA) Assay for Intercellular Adhesion Molecule 1 (ICAM1) using HepaRG (AID 2283507). In short, it runs like this: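 ICAM1 transcript levels measured by qRT-PCR, normalized to three housekeeping genes (ACTB, GAPDH, POLR2A), after 48 h chemical exposure of HepaRG cells. Duplicate eight-point half-log series from 100 uM in 0.5% DMSO; gain or loss fitted against vehicle.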

Read-out in test [18]: growth arrest and DNA damage 45 (GADD45G), GADD45G (gene 10912)
In words: LTEA_HepaRG_GADD45G: Life Technologies and Expression Analysis (LTEA) Assay for growth arrest and DNA damage 45 (GADD45G) using HepaRG (AID 2283499). In short, it runs like this: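 GADD45G transcript level by qRT-PCR (housekeeping-normalized: ACTB, GAPDH, POLR2A) after 48 h chemical treatment of a single HepaRG lot in serum-free induction medium; eight-point half-log series up to 100 uM in 0.5% DMSO, duplicates, up- or down-regulation scored.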

Read-out in test [19]: Early growth response protein 1 (EGR1) transcription factor, EGR1 (gene 1958)
In words: LTEA_HepaRG_EGR1: Life Technologies and Expression Analysis (LTEA) Assay for Early growth response protein 1 (EGR1) transcription factor using HepaRG (AID 2283490). In a few lines:
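Differentiated human HepaRG cells in serum-free induction medium were exposed in duplicate for 48 h to eight concentrations (top 100 uM, half-log steps) in 0.5% DMSO. EGR1 mRNA was quantified by qRT-PCR, normalized to ACTB, GAPDH and POLR2A, and fitted bidirectionally versus DMSO.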

The structures appear in SMILES notation. The source made the active and inactive calls. How the source made its calls: active means hit-call score of the fitted dose curve at least 0.9, where 1 is the maximum; inactive means score below 0.9.

Sequence of Cytochrome P450 3A7 (Homo sapiens) (P24462 whole entry, looked up): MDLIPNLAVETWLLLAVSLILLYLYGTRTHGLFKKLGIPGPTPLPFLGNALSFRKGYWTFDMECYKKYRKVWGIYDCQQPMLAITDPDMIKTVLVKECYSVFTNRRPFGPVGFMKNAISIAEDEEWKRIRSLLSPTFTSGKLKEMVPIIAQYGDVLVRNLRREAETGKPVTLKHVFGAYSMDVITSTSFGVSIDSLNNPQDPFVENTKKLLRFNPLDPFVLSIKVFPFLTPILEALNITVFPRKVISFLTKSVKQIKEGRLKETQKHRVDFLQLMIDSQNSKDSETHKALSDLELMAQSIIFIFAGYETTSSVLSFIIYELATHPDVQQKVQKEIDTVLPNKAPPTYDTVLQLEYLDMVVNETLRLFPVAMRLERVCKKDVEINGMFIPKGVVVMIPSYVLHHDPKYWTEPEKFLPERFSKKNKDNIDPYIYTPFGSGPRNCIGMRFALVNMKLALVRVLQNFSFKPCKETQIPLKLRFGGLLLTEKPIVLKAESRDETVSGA
Sequence of Hypoxia-inducible factor 1-alpha (Homo sapiens) (Q16665 whole entry, looked up): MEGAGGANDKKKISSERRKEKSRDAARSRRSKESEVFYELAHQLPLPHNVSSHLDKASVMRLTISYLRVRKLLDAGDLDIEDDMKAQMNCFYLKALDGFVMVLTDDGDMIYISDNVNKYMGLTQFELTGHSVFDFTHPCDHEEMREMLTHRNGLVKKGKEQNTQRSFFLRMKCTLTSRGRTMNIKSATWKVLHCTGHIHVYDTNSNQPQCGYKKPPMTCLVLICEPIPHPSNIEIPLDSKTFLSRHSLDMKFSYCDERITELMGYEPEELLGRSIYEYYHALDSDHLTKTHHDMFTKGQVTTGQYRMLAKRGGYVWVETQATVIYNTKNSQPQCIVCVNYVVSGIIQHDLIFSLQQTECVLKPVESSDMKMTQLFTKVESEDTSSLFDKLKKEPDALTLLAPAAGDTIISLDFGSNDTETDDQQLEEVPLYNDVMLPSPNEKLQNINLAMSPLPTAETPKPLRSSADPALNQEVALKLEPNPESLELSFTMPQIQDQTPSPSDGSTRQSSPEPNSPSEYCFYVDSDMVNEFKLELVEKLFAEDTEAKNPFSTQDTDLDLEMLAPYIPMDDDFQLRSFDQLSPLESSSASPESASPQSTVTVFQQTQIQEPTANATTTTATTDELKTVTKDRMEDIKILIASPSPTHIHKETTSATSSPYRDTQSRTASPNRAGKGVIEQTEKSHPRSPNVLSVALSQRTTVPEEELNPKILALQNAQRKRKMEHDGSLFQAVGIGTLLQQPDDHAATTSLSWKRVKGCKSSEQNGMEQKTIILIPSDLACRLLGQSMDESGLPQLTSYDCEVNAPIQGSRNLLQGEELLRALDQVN

With `CCCCCCCCCCCCCCCC`, the call in test [1], in test [2], in [3], in test [4], in test [5] and in test [6] was inactive. For the same compound, the compound was classed as inactive in [7], in [8], in [9], in test [10], in test [11] and in [12]. In addition, the outcome in [13], in test [14], in [15] and in [16] was inactive.

`C[C@]12C=CC(=O)C=C1CC[C@@H]1[C@@H]2C(=O)C[C@@]2(C)[C@H]1CC[C@]2(O)C(=O)CO`: the outcome in test [1], in test [4], in test [7], in test [8], in test [9] and in test [10] was inactive. For the same compound, the compound was classed as inactive in [12], in test [13], in [14], in [15], in test [17] and in test [16].

With `Cc1cc(=O)[nH]c(=S)[nH]1`, the compound was called inactive in test [1], in test [2], in test [3], in [4], in test [5] and in test [6]. Besides, the compound was classed as inactive in [7], in [8], in [18], in [9], in test [10] and in [11]. For the same compound, the result in test [12], in test [13], in test [14], in test [15], in [17] and in test [16] was inactive.

In the case of `CN1CCN(Cc2cc(-c3ccc4[nH]c(=O)oc4c3)co2)[C@@H](c2ccc(F)cc2)C1`, the outcome in [19], in [1], in test [3], in [4], in test [6] and in test [8] was inactive. In addition, the compound was classed as inactive in [9], in [10], in test [11], in test [12], in test [13] and in [15]. Also, the compound was called inactive in test [17] and in [16]. Further, the concentration at half-maximal activity (AC50) in [2] is 11.5 µM (active); in [5], 50 µM (active); in test [7], 12.2 µM (active).
